Laboratory results reported in the supplement of paper PMC4894684.
Counter-ions that a name gives are not always drawn. ± gives the standard deviation of the averaged measurements.

Test system: Toxoplasma gondii RH (in HFF)
Assay: parasite growth relative to the screen mean (all compounds = 100%); higher = less inhibition of parasite growth
Details: 5 µM; 72 h; oxygen 21 %
In short: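 Library compounds (10 mM DMSO stocks) were pin-transferred to 5 µM final onto confluent human foreskin fibroblasts in 96-well plates, then infected within 2 h with RH β-Gal–GFP Toxoplasma (MOI 1:5) and grown 72 h at 21% O2. Parasite number came from a CPRG β-Gal assay against in-plate standard curves. Growth is expressed relative to the screen mean (all compounds = 100%), averaged over two screens. Uninfected host-cell viability was checked by CellTiter-Blue.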

Row | Compound | parasite growth [%]
1 | CN(C)C(=O)n1nnnc1Cc1ccc(-c2ccccc2)cc1 | 84.9 ± 38
2 | Cc1ccc(OCC(O)C(C)NC(C)C)c2c1CCC2 (stereo not given) [ICI-118,551 hydrochloride] | 92.9 ± 14
3 | COc1ccc2c(c1)c(CC(=O)N1CCOCC1)c(C)n2C(=O)c1ccc(Cl)cc1 | 133 ± 23
4 | COc1ccc(Br)cc1S(=O)(=O)NC(=O)/C=C/c1ccccc1Cc1ccc2ccccc2c1 | 125 ± 12
5 | COc1ccc([C@@H]2Sc3ccccc3N(CCN(C)C)C(=O)[C@@H]2OC(C)=O)cc1 [Diltiazem hydrochloride] | 94.4 ± 43
6 | CCCCN1CCC(CCC(=O)c2cc(Cl)c(N)cc2OC)CC1 | 67.2 ± 14
7 | CCOC(=O)c1ccc(OC(=O)CCCCCNC(=N)N)cc1 [Gabexate mesylate] | 144 ± 6.4
8 | COC(=O)C(Cc1ccc(OCCn2c(=O)sc3cc(C(=O)c4ccccc4)ccc32)cc1)C(=O)OC | 120 ± 5.3
9 | O=C(NCCNCC(O)COc1ccc(O)cc1)N1CCOCC1 (stereo not given) [Xamoterol hemifumarate] | 117 ± 12
10 | Cc1cccc(C)c1NC(=O)C[N+](C)(C)C | 123 ± 18
11 | CCOC(=O)[C@H](CCc1ccccc1)N[C@@H](C)C(=O)N1Cc2cc(OC)c(OC)cc2C[C@H]1C(=O)O [Moexipril hydrochloride] | 63.9 ± 14
12 | Cc1ccc(NC(=O)C(C)C)cc1C1CCN(Cc2ccc(Oc3ccc(F)c(F)c3)cc2)CC1 | < 0
13 | CCCCCCCCCCC(C)(C)C(=O)Nc1c(OC)cc(OC)cc1OC | 27.8 ± 5.4
14 | CCN(CC)CCOc1ccc(Cc2ccccc2)cc1 [DPPE fumarate] | 75.7 ± 1.7
15 | O=C(Nc1ccncc1)c1cc([N+](=O)[O-])ccc1Cl | < 0
